Values joined by “and” are separate entries in the source; they are usually repeats but may differ in a detail not shown here. Equal entries are not always repeated. Active and inactive are the calls of the source. Unless noted, the rule behind the calls is not given here.

The nature of experiment [1]: anti-His antibody binders, primary screen, artefact control for SMM control protein annotation, biochemical, small-molecule microarray, 635 nm fluorescence (AID 1128).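 Note: score merges feature fluorescence with signal-to-noise for each printed compound spot.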 The note with it: anti-His Alexa647 antibody binding, higher = more signal.
Experiment [2] concerns Human papillomavirus type 1a E7 protein (residues 1-88). Put plainly: HPV1a E7 small-molecule binders, primary screen, biochemical, small-molecule microarray, residues 1-88, 635 nm (AID 1129). The settings on record: small-molecule microarray binding, fluorescence 635 nm; higher = more signal.
Experiment [3] addresses Focal adhesion kinase 1 (Homo sapiens) (UniProt Q05397). In words: small-molecule microarray binders of FAK, primary screen, biochemical, 635/667 nm fluorescence, BSA, DTT (AID 1130).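 Note: composite of spot emission at 667 nm and signal to noise over triplicate slides.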 The note with it: PTK2 binding, 635 nm fluorescence, higher = more signal.
Experiment [4] concerns Fibrinogen (Alexa647-labelled). In words: fibrinogen binders on compound microarrays, profiling panel, artefact control for SMM control-protein annotation, biochemical, small-molecule microarray, 635/667 nm fluorescence (AID 1131).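 Note: z-score merges 667 nm fluorescence with per-spot signal-to-noise over triplicate slides.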 The settings on record: fibrinogen-A647 binding fluorescence, higher = more signal.
Experiment [5] has as its target Follistatin (Homo sapiens) (UniProt P19883). In words: follistatin binders on small-molecule microarrays, primary screen, biochemical, small-molecule microarray, 635/667 nm fluorescence (AID 1132). The note with it: FST binding, 635 nm fluorescence, higher = more signal.
Experiment [6] has as its target Fibroblast growth factor 2 (Homo sapiens) (UniProt P09038). Put plainly: FGF2 binders on small-molecule microarrays, primary screen, biochemical, small-molecule microarray, 635/667 nm fluorescence (AID 1133). The settings on record: small-molecule microarray binding, FGF2, fluorescence 635/667; higher = more signal.
The nature of experiment [7]: mitochondrial membrane potential change in A549 cells, profiling panel, cell-based, JC-1 fluorescence, basal, 24 h, 100 nL (AID 1138).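 Note: A549 lung adenocarcinoma cells under basal conditions with no added stimulus; test concentration not given here.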 The note with it: higher = more signal.
In a further experiment the test system is Lefty1. In words: Lefty1 binders on small-molecule microarrays, primary screen, biochemical, small-molecule microarray, 635/667 nm fluorescence (AID 1139). The settings on record: small-molecule microarray binding, fluorescence 635/667; higher = more signal.
The subject of experiment [8] is wheat germ agglutinin (Triticum aestivum), Alexa647-labelled. Put plainly: wheat germ agglutinin binders on compound microarrays, profiling panel, artefact control for SMM control-protein annotation, biochemical, small-molecule microarray, 635/667 nm fluorescence (AID 1140).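 Note: score merges 667 nm feature emission with signal to noise over triplicate slides.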 The note with it: WGA-A647 binding, 635 nm fluorescence, higher = more signal.
In experiment [9] the target is Luciferin 4-monooxygenase (Photinus pyralis) (UniProt P08659). In words: firefly luciferase enzyme inhibitors, primary screen, biochemical, luminescence, purified enzyme, 2006 set (AID 1141).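 Note: cell-free assay with purified firefly luciferase at 100 ng per well in PBS; test concentration not given here.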 The settings on record: SteadyGlo luminescence, 30 min, higher = more signal, called active from +8 up or from −8 down.
Luciferin 4-monooxygenase (Photinus pyralis), sequence (P08659 whole entry, looked up): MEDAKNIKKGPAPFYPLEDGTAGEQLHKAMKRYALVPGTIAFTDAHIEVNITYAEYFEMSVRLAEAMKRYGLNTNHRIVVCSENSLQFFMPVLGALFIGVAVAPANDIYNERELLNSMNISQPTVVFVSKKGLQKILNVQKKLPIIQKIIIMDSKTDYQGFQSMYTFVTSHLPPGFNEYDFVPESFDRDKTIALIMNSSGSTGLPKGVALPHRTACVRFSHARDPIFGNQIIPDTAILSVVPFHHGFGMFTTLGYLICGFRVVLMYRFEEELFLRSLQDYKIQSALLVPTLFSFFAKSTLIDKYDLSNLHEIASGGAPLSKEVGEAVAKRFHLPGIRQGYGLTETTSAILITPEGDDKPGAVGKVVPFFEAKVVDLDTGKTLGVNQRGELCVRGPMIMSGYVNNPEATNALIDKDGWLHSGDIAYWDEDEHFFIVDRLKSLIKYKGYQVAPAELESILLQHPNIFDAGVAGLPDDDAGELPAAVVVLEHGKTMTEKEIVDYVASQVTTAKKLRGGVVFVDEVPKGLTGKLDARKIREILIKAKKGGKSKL
The subject of experiment [10] is Wnt5a (protein binding on small-molecule microarray). In words: Wnt5a binders on small-molecule microarray, primary screen, biophysical, 635/667 nm fluorescence (AID 1142).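 Note: fluorescence read at 667 nm with signal to noise per printed feature.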 The note with it: 635 nm fluorescence, higher = more signal.
The nature of experiment [11]: cell viability in Huh7 cells, primary screen, cytotoxicity control for HCV replication inhibitor project, CellTiter-Glo luminescence, basal, 48 h (AID 1143).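 Note: Huh7 hepatoma cells carrying a hepatitis C replication reporter with no stimulus; test concentration not given here.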 The settings on record: Huh7 HCV replicon, higher = more signal, called active from +8 up or from −8 down. For orientation: In ATP-based viability assays light output follows the ATP content of the culture.
Experiment [12] is described as follows: P. aeruginosa biofilm formation inhibitors, primary screen, PAO1 strain, BacTiter-Glo luminescence, LB-PBS (AID 1144). The settings on record: 12 h, higher = more signal.
A short description of experiment [13]: CREB reporter modulators without forskolin, primary screen, cell-based, PC12, CRE-LacZ reporter, unstimulated (AID 1145). The note with it: no forskolin, luminescence, 4.5 h, higher = more signal, called active from +8 up or from −8 down.
A short description of experiment [14]: CREB reporter modulators under forskolin, primary screen, cell-based, PC12, CRE-LacZ reporter, forskolin-stimulated (AID 1146).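 Note: PC12 cells with 6xCRE LacZ reporter stimulated by forskolin 10 µM; beta-galactosidase reporter signal reflecting CREB driven transcription.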 The settings on record: luminescence, 4.5 h, higher = more signal, called active from +8 up or from −8 down.
Experiment [15] concerns the target Streptavidin (Streptomyces avidinii) (UniProt P22629). In words: streptavidin binders on small-molecule microarray, primary screen, artefact control for SMM compound annotation, biophysical, 635/667 nm fluorescence (AID 1147).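 Note: signal reflects streptavidin binding to arrayed compounds as a control protein.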 The note with it: streptavidin binding, higher = more signal.
A short description of experiment [16]: small-molecule binders of probe aInhba, primary screen, biochemical, small-molecule microarray, 635/667 nm fluorescence (AID 1148).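 Note: score merges 667nm spot fluorescence with signal-to-noise for antibody binding to printed compounds.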 The note with it: higher = more signal.
Experiment [17] concerns the target Torsin-1A (Homo sapiens) (UniProt O14656). Put plainly: torsin A binders from cell lysate, primary screen, small-molecule microarray, wild-type, 635/667 nm (AID 1149). The settings on record: COS7 hTOR1A-WT lysate, 635 nm fluorescence, higher = more signal.
For experiment [18] the target is unchanged. In words: small-molecule binders of mutant TOR1A in lysate, primary screen, cell lysate, small-molecule microarray, COS7 lysate, 635/667 nm fluorescence (AID 1150).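 Note: score pools 667 nm emission and signal to noise measuring lysate protein binding.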 The note with it: COS7 hTOR1A mutant lysate, 635 nm fluorescence, higher = more signal.
Experiment [19] deals with Sonic hedgehog protein (Shh). Put plainly: small-molecule binders of Shh protein, primary screen, biochemical, small-molecule microarray, 635/667 nm fluorescence (AID 1151).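 Note: Shh protein binding to compounds spotted on small-molecule microarray slides; score combines spot fluorescence intensity with signal-to-noise across triplicate slides.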 The note with it: small-molecule microarray binding, 635 nm fluorescence; higher = more signal.

Fibroblast growth factor 2 (Homo sapiens), sequence (P09038 whole entry, looked up): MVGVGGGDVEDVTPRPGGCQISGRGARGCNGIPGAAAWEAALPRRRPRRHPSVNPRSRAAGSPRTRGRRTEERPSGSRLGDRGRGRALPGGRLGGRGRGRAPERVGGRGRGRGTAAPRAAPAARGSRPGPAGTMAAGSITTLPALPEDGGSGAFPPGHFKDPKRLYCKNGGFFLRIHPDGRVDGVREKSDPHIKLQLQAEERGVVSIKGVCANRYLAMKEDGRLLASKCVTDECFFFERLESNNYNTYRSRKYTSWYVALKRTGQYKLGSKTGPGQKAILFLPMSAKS
Torsin-1A (Homo sapiens), sequence (O14656 whole entry, looked up): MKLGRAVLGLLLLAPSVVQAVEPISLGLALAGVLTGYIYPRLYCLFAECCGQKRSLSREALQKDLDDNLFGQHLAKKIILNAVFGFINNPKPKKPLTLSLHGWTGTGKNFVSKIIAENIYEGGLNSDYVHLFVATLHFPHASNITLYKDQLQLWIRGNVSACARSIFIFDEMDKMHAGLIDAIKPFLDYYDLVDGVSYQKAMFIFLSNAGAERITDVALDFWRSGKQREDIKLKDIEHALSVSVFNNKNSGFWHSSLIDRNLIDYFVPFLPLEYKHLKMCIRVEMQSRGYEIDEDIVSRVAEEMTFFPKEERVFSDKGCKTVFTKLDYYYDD
Follistatin (Homo sapiens), sequence (P19883 whole entry, looked up): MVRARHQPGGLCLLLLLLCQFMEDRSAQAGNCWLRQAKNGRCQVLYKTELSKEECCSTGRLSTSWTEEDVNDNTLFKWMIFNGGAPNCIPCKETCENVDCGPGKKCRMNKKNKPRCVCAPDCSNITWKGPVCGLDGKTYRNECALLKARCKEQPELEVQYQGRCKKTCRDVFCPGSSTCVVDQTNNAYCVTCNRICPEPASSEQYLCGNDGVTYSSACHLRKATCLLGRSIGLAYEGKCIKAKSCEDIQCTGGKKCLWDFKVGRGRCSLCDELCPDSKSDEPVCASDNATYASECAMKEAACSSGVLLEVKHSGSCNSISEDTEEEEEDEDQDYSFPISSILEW
Streptavidin (Streptomyces avidinii), sequence (P22629 whole entry, looked up): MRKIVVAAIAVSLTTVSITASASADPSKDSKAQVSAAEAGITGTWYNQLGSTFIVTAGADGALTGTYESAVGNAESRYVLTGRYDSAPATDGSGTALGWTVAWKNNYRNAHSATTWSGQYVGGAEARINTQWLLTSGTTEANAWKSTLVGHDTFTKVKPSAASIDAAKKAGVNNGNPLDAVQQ
Focal adhesion kinase 1 (Homo sapiens), sequence (Q05397 whole entry, looked up): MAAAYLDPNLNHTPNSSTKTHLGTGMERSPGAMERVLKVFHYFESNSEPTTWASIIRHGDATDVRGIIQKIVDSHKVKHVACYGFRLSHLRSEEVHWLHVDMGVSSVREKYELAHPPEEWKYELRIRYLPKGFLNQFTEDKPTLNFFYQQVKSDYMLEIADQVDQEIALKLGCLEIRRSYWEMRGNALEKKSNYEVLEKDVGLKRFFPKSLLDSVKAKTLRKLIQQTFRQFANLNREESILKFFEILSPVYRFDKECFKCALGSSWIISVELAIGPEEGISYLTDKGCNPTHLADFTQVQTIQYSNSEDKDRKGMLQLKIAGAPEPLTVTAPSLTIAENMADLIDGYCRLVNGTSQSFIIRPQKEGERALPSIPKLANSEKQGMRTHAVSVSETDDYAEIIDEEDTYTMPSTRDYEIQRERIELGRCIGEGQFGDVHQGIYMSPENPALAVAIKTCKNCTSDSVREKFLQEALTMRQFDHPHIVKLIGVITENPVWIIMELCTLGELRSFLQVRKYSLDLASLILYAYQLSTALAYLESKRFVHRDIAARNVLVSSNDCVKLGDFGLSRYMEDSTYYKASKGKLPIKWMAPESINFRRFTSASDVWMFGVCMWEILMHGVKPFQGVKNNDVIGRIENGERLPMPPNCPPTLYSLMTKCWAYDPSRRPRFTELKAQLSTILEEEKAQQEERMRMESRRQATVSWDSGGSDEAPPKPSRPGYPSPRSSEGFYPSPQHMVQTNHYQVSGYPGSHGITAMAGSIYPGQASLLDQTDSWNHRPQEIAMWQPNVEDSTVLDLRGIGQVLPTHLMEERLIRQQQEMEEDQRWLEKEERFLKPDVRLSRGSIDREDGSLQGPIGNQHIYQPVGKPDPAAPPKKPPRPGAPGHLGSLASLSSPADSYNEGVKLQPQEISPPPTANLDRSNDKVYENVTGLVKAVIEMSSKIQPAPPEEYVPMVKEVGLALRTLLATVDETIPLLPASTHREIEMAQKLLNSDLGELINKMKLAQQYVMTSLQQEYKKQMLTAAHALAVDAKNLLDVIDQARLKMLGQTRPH

On to `Cc1ccc(S(=O)(=O)N[C@@H]2COC(=O)CC=C[C@@H](C)[C@@H]3C=C[C@H](O)[C@@H](COC(=O)CC=C[C@H]2C)O3)cc1`, for which the composite z-score in experiment [1] was -0.226 and -0.118; in [2], -0.617 and -0.0999; in experiment [3] it was -0.466 and -0.318; in experiment [4] it was -0.656 and 0.267; in [5] it was 1.34 and 0.443; in experiment [6] it was 1.01 and 0.578. Besides, the composite z-score is 1.26 and 0.632 in the experiment on Lefty1; -0.113 and -0.0881 in experiment [8]; -0.0379 and -0.0821 in [10]; -0.298 and 0.657 in experiment [15]; -0.111 and -0.157 in [16]; 0.815 and 0.176 in the experiment with Torsin-1A (Homo sapiens) [17]. Moreover, the composite z-score was 0.665 and 0.263 with Torsin-1A (Homo sapiens) [18]; 1.43 and 0.631 in [19]. Moreover, the z-score in experiment [7] was 1.78 and -1.7; in experiment [9] it was -0.92 (inactive) and 1.02 (inactive); in experiment [11], -0.0259 (inactive) and -3.11 (inactive); in experiment [12] it was -0.356 (inactive) and -2.59 (inactive); in experiment [13], -0.384 (inactive) and -0.478 (inactive); in [14], -0.419 (inactive) and -0.201 (inactive).
For the molecule `C=CCN(C(=O)C(c1cccs1)N(CCOCCO)C(=O)/C=C\C(=O)O)c1ccc(OC)cc1` (stereo not given), the composite z-score in experiment [1] is -0.542 and -1.89; in experiment [2] it was -0.923 and -1.57; in experiment [3], -0.303 and -0.67; in experiment [4], -0.627 and -1.54; in experiment [5], -0.745 and -1.07; in experiment [6], -0.993 and -1.6. Besides, the composite z-score in the experiment on Lefty1 is -0.208 and -1.45; in experiment [8], -0.628 and -2.28; in [10], -0.459 and -0.385; in [15], -1.09 and -2.3; in experiment [16], -0.128 and -0.208; with Torsin-1A (Homo sapiens) [17], -0.16 and -1.77. In addition, the composite z-score in the experiment with Torsin-1A (Homo sapiens) [18] was -1.17 and -0.642; in [19], -0.452 and 0.0229. For the same molecule, the z-score in [7] was 0.13 and 1; in experiment [9], 0.286 (inactive) and -2.02 (inactive); in experiment [11], -0.751 (inactive) and -0.299 (inactive); in [12], -2.23 (inactive); in experiment [13], -1.58 (inactive) and -0.749 (inactive); in [14] it was -0.418 (inactive) and -1.15 (inactive).
For `CCOC(=O)c1ccc(NC(=O)O[C@H]2[C@H](OC(=O)Nc3ccccc3)[C@H](OC(=O)Nc3ccccc3)[C@@H](OC)O[C@@H]2CO)cc1`, the composite z-score in experiment [1] is 1.27 and 1.9; in [2], 1.21 and 1.23; in experiment [3], 0.495 and 1.09; in experiment [4] it was 0.982 and 0.709; in experiment [5], 1.27 and 1.31; in experiment [6], 1.19 and 0.806. In addition, the composite z-score in the experiment with Lefty1 is 0.551 and 1.15; in experiment [8], 0.96 and 1.22; in experiment [10] it was 0.679 and 0.445; in experiment [15], 1.06 and 0.79; in [16] it was 0.189 and 0.232; with Torsin-1A (Homo sapiens) [17], 0.147 and 0.386. Besides, the composite z-score was 0.592 and 0.568 in the experiment with Torsin-1A (Homo sapiens) [18]; 1.17 and 1.63 in [19]. Also, the z-score in experiment [7] is -0.469 and -0.781; in experiment [9], 0.197 (inactive) and -0.2 (inactive); in [11], -4.37 (inactive) and -5.71 (inactive); in experiment [12] it was 0.44 (inactive) and -0.118 (inactive); in experiment [13] it was -0.0484 (inactive) and 0.596 (inactive); in experiment [14], 0.359 (inactive) and -1.63 (inactive).

The values are drawn from PubChem BioAssay.
